Screens deposited in PubChem BioAssay by National Center for Advancing Translational Sciences (NCATS).
Hits are enriched below; roughly 1% of the tested compounds scored in any of these assays.
gsp antag = qHTS for Antagonists of gsp, the Etiologic Mutation Responsible for Fibrous Dysplasia/McCune-Albright Syndrome: qHTS. gsp-mutant cells, cAMP HTRF, 30 min. AID 624288, 2012. Potency, µM (doses to about 76.9 µM), inactives show top-dose activity change, negative = inhibition, hits mostly inhibitors. 0.4% of 340,000 active; calls by dose curve; cell line not stated here;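 also: intracellular cAMP measured with PDE inhibitor Ro 20-1724 present during compound exposure; potency is read from the fitted curve at half-maximal effect; % is scaled to controls: 0 for no effect and ±100 for the full control effect; nearly all actives have a fitted effect of over 65% in size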
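Cells, 2000/well, grown 16–24 h in DMEM 10% FBS with 0.5 mg/ml G418, then compounds plus […] (300 uM addition stock), 30 min at 37C. cAMP read by HTRF (cAMP-d2 and anti-cAMP antibody-K in lysis buffer) after 30 min RT.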
RXFP1 ag = qHTS Assay for Agonists of the Relaxin Receptor RXFP1. HEK293T-RXFP1 cAMP TR-FRET, 30 min; response scale: percent of porcine relaxin response, buffer zero. Potency, µM (titrated, usually from 57.5 µM), for inactives: at the top dose activation, usual class: activators. 0.3% of 370,000 active; also: potency is read from the fitted curve at half-maximal effect; % is scaled to controls: 0 for no effect and ±100 for the full control effect; nearly all actives have a fitted effect of over 60% in size
Target sequence (Q9HBX9 whole entry, looked up): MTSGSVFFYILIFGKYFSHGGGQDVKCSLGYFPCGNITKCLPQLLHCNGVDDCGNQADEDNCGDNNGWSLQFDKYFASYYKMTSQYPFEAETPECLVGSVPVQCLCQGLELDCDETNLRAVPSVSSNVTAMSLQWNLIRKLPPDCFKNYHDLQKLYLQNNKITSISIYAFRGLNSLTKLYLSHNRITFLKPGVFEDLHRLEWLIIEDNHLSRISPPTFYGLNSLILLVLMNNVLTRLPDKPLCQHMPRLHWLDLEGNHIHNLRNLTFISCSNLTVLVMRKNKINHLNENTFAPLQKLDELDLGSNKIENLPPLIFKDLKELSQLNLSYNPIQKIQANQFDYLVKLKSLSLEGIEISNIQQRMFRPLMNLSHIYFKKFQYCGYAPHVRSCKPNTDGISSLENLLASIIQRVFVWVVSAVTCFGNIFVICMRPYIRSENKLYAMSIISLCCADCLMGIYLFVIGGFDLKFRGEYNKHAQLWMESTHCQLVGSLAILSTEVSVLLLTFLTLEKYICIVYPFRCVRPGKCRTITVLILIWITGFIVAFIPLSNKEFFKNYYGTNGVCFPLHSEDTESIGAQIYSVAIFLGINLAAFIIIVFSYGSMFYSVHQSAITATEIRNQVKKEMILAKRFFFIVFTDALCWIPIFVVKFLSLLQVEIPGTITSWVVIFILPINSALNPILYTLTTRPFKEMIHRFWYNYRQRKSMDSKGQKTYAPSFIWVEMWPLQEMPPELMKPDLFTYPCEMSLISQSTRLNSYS
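cAMP rise read by TR-FRET after 30 min, 37C compound exposure (up to 58 uM) in RXFP1-transfected HEK293 cells with Ro 20174 present. EC50 from Hill-equation fits, with 29 nM porcine relaxin as 100% and buffer as basal.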
PTHR1 agonist = qHTS for PTHR1 Agonists: Primary Screen | Parathyroid hormone/parathyroid hormone-related peptide receptor (Homo sapiens), Q03431 | HEK293 GP2 PTHR1 cells, GloSensor cAMP luminescence, 1 h | Potency, µM (highest dose often 115 µM), inactives show at the highest dose activation, actives largely listed as activators | 0.075% of 410,000 active | AID 743266, 2014; also: potency is read from the fitted curve at half-maximal effect; nearly all actives have a fitted effect of over 55% in size
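HEK-293-derived GP2 cells expressing PTHR1 and a GloSensor cAMP reporter, 3,000/well, plated overnight, given luciferin plus IBMX (each 0.5 mM as added) for 1 h at 37 °C, then compound for 1 h at 37 °C. Luminescence was read after 15 min at room temperature.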
RXFP1 antag = qHTS Assay for Antagonists of the Relaxin Receptor RXFP1. Relaxin receptor 1 (Homo sapiens), Q9HBX9. HEK293-RXFP1, relaxin-stimulated cAMP HTRF, 30 min; hits give low values. activity change, negative = inhibition, % at 57.5 µM. 0.59% of 350,000 active. AID 1259400, 2018;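 active = activity change of -60% or lower, but not beyond a set lower limit; inconclusive = change between -60% and -40%, or beyond the set limit; inactive = change above -40%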; also: % is scaled to controls: 0 for no effect and ±100 for the full control effect
gsp ag = qHTS for Agonist of gsp, the Etiologic Mutation Responsible for Fibrous Dysplasia/McCune-Albright Syndrome: qHTS | 0.13% of 340,000 active | gsp mutant cells, cAMP HTRF, 30 min | AID 624287, 2012 | Potency, µM (highest dose often 76.9 µM), for the others: at the highest dose activation (cAMP increase), hits mostly activators; active = well fitted activation curve with a large enough effect; inconclusive = small, poorly fitted or top-dose-only effect, or another doubt; inactive = no such curve, though single readings can be large or run the other way; cell line not stated here;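 also: phosphodiesterase inhibitor Ro 20-1724 added with compounds to block cAMP breakdown; potency is read from the fitted curve at half-maximal effect; nearly all actives have a fitted effect of over 60% in size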
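Cells stably selected in G418 were plated at 2000/well, grown 16-24 hr, then given compounds in DMSO with the PDE inhibitor […] (300 uM solution added) for 30 min at 37C; cAMP was read by HTRF.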
An asterisk follows results filed as active; [ ] = dose if it differs, or a comment. Unless noted, calls follow the shape of the dose curve; as a rule, active = well fitted curve in the direction sought with a large enough effect; inconclusive = small, poorly fitted or top-dose-only effect, or another doubt; inactive = no such curve, though single readings can be large; an effect the other way counts as inactive or inconclusive.

Results for Cc1cn([C@@H]2O[C@H](CO)[C@@H](O)[C@H]2F)c(=O)[nH]c1=O ?
RXFP1 antag: -9

What do the screens show for `Cc1sc(-n2c(C)cc(/C=C3\SC(=S)NC3=O)c2C)c(C#N)c1C`?
gsp antag: -39%; RXFP1 ag: 1%; PTHR1 agonist: -44%[57.5 µM]; RXFP1 antag: -105*; gsp ag: 10%

Results for CCOC(=O)N1CCN(C(=O)c2ccc(Cn3c(=S)[nH]c4cc(OCC)c(OCC)cc4c3=O)cc2)CC1 ?
gsp antag: inconclusive; RXFP1 ag: 5%; PTHR1 agonist: -12%; RXFP1 antag: -32; gsp ag: 8%[15.4 µM]

What do the screens show for `CC1(C)CC(C(CC(=O)N2CCCC2)Cc2ccccc2)CCO1` (centres undefined)?
gsp antag: 50µM*; RXFP1 ag: 1%; PTHR1 agonist: inactive; RXFP1 antag: 1; gsp ag: -22%

How did Cc1ccc(C(=O)N(Cc2ccco2)Cc2sccc2C)cc1 do in these assays?
RXFP1 ag: 0%; PTHR1 agonist: inactive; RXFP1 antag: -98*

How did O=C(CCC(=O)N1CC2CCCN2c2ccccc21)NCc1ccccc1F (centres undefined) do in these assays?
RXFP1 ag: 0%; PTHR1 agonist: inactive; RXFP1 antag: -13

What do the screens show for `O=C(Nc1ccc(S(=O)(=O)Nc2nccs2)cc1)c1cccc(N2C(=O)c3ccccc3C2=O)c1`?
gsp antag: -12%; RXFP1 ag: 0%; PTHR1 agonist: -37%; RXFP1 antag: -5; gsp ag: 8%

How did Cc1nn(C)c(C)c1S(=O)(=O)N(CC(=O)NCCc1ccc(Cl)cc1)c1ccc(C(C)C)cc1 do in these assays?
RXFP1 ag: 2%; PTHR1 agonist: -82%; RXFP1 antag: -12

What do the screens show for `CCc1ccc(NC(=O)CN2C(=O)CC(c3ccccc3)Sc3ccccc32)cc1` (centres undefined)?
RXFP1 ag: -1%; PTHR1 agonist: -4%

How did Cc1cc(N2CCCC2=O)cc(C)c1S(=O)(=O)NCCOc1ccc(C(C)(C)C)cc1 do in these assays?
gsp antag: 25µM*; RXFP1 ag: 0%; PTHR1 agonist: inactive; RXFP1 antag: -3; gsp ag: -14%

How did CC(=O)c1ccc(NC(=O)CSc2nnc(Cn3cnc4ccccc43)o2)cc1 do in these assays?
gsp antag: 11%; RXFP1 ag: 0%; PTHR1 agonist: -18%; RXFP1 antag: -4; gsp ag: -2%[15.4 µM]

Results for CN(C)CCCN1c2ccc3ccccc3c2Sc2cccc(Cl)c21 ?
gsp antag: 6%; PTHR1 agonist: inconclusive; RXFP1 antag: -24; gsp ag: 24%

Results for Cc1cc(C)cc(N(C(=O)c2snc(C(N)=O)c2N)C(C(=O)NCC2CCCO2)c2ccc(C)o2)c1 (centres undefined) ?
gsp antag: -16%; RXFP1 ag: 0%; PTHR1 agonist: inactive; RXFP1 antag: -61*; gsp ag: 0%

What do the screens show for `Cc1ccc(NC(=O)Cn2c(=O)n(-c3ccccc3)c(=O)c3ccc(C(=O)NCc4ccc5c(c4)OCO5)cc32)cc1`?
RXFP1 ag: 22µM*; PTHR1 agonist: -14%

How did O=C(COc1ncnc2scc(-c3ccccc3)c12)NCCN1C(=O)CSC1=O do in these assays?
RXFP1 ag: 11µM*

How did COC(=O)c1sc(NC(=S)NC(=O)c2cccc(C)c2)nc1C do in these assays?
gsp antag: 7%; RXFP1 ag: 1%; PTHR1 agonist: inactive; RXFP1 antag: 0; gsp ag: -5%

What do the screens show for `Cc1ccsc1CN(Cc1ccco1)C(=O)c1ccc(Cl)cc1`?
RXFP1 ag: 5%; PTHR1 agonist: inactive; RXFP1 antag: -74*

What do the screens show for `CCOC(=O)c1cccc(NC(=O)c2cc(-c3ccc(Cl)s3)nc3ccccc23)c1`?
RXFP1 ag: 9%; PTHR1 agonist: -15%; RXFP1 antag: -3

What do the screens show for `C=CCOC(=O)C1=C(C)N(C)C(=O)NC1c1cc2c(cc1Br)OCO2` (centres undefined)?
gsp antag: 0%; RXFP1 ag: 3%; PTHR1 agonist: -9%[57.5 µM]; RXFP1 antag: -74*; gsp ag: -49%

Results for Cc1ccc2[nH]c3c(N4CCN(Cc5ccc6c(c5)OCO6)CC4)ncnc3c2c1 ?
RXFP1 ag: 1%

Results for Cc1ccc(OCCCC(=O)Nc2sc3c(c2C(N)=O)CCCC3)cc1 ?
RXFP1 ag: 2%; PTHR1 agonist: 0%

What do the screens show for `CCOC(=O)c1sc2ccccc2c1S(=O)(=O)Nc1c(C)cccc1C`?
RXFP1 ag: 3%; PTHR1 agonist: -13%; RXFP1 antag: 3

What do the screens show for `O=C(COc1ccc2ccc(=O)oc2c1)Nc1cccc(S(=O)(=O)N2CCCCC2)c1`?
gsp antag: 28µM*; RXFP1 ag: 6%; PTHR1 agonist: -34%; RXFP1 antag: -8; gsp ag: inconclusive

How did COc1ccc(N2C(=O)C(Cl)=C(Oc3cccc(OC)c3)C2=O)cc1 do in these assays?
gsp antag: 28µM*; RXFP1 ag: 0%; PTHR1 agonist: -24%; RXFP1 antag: -17; gsp ag: -3%[15.4 µM]

Results for O=C(N/N=C/c1ccc(-c2cccc([N+](=O)[O-])c2)o1)c1ccccc1O ?
gsp antag: 50µM*; RXFP1 ag: 3%; PTHR1 agonist: -32%; RXFP1 antag: -6; gsp ag: -23%

Results for Cc1n[nH]c(C)c1N1C(=O)c2cccc3c(N4CCCCCC4)ccc(c23)C1=O ?
gsp antag: inconclusive; RXFP1 ag: 4%; PTHR1 agonist: inconclusive; RXFP1 antag: -65*; gsp ag: 15%

What do the screens show for `C[C@@H](CN1CC(=O)NC(=O)C1)N1CC(=O)NC(=O)C1`?
RXFP1 antag: -15

Results for CCCCOc1ccc(S(=O)(=O)NCc2csc(-c3ccc(OC)cc3)n2)cc1 ?
RXFP1 ag: 24%; PTHR1 agonist: -17%; RXFP1 antag: -7

How did O=S(=O)(c1cccc(NC(=S)N2CCN(c3cccc(Cl)c3)CC2)c1)C(F)F do in these assays?
gsp antag: 32µM*; RXFP1 ag: -3%; PTHR1 agonist: -37%; RXFP1 antag: -31; gsp ag: -3%[15.4 µM]

Results for O=C(OCCN1C(=O)c2ccccc2C1=O)c1cc(S(=O)(=O)N2CCOCC2)ccc1Cl ?
gsp antag: 1%; RXFP1 ag: 3%; PTHR1 agonist: -14%; RXFP1 antag: 1; gsp ag: -43%
